Screening data (PubChem BioAssay)
Sm TGR inh: blocks Schistosoma mansoni thioredoxin glutathione reductase; Potency, µM (titrated, usually from 114 µM), inactives show at the highest dose activity change, negative = inhibition, usual class: inhibitors; Q962Y6; AID 485364; hit rate 3% among 360,000; purified TGR, DTNB reduction, TNB absorbance 405 nm; further: potency means the concentration at half of the fitted maximal effect; on the % scale 0 is the no-effect control and ±100 the full control effect; nearly all actives have a fitted effect of over 60% in size
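TGR 20 nM + NADPH 100 uM (dispensed conc.), cpd preinc 15 min RT; start with NADPH (500 uM addition) then DTNB (15 mM addition). Kinetic TNB absorbance, 405 nm filter. Four-parameter Hill fit across titration.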
Pf growth 48h: inhibits P. falciparum growth in the first generation, 48 h; hit rate 5.9% among 310,000; P. falciparum luciferase growth in erythrocytes, 48 h; Potency, µM (series often up to 28.7 µM), inactives show at the highest dose activity change, negative = inhibition, actives largely listed as inhibitors; AID 504832; further: potency means the concentration at half of the fitted maximal effect; on the % scale 0 is the no-effect control and ±100 the full control effect
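Here the parasites carry a stable luciferase gene and grow inside erythrocytes in Albumax-based RPMI medium with compound for one erythrocytic cycle. Activity is scored as loss of luminescent signal.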
Shiga toxin inh: inhibitors of Shiga toxin in Vero cells; AID 2315; hit rate 9.2% among 290,000; Vero cells, Shiga toxin protein synthesis inhibition reporter; inhibition, % at 38.7 µM; in the data active means inhibition mostly above about 28%, no sharp cut-off; inactive means mostly below about 43%; further: 0% is about no effect
Cycloheximide cs: counter-screen hit for Shiga toxin inhibitors, cycloheximide | cell reporter, cycloheximide protein synthesis inhibition counterscreen | max response, % | hit rate 12% among 300,000 | AID 2314; in the data active means max response mostly above about 13%, no sharp cut-off; inactive means mostly below about 14%; further: read at 38.3 µM for the half of the compounds with a filed dose; 0% is about no effect
Pf growth 96h: inhibits malaria parasite growth, 96 h; Potency, µM (doses to about 28.7 µM), for the others: at the highest dose activity change, negative = inhibition, hits mostly inhibitors; hit rate 6.9% among 320,000; AID 504834; P. falciparum luciferase reporter growth, 96 h; further: potency means the concentration at half of the fitted maximal effect; on the % scale 0 is the no-effect control and ±100 the full control effect
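Cell-based qHTS: luciferase-tagged P. falciparum in erythrocytes (2% hematocrit, 0.05% parasitemia final) incubated with compounds for 96 hours, 37 C, 5% CO2; luciferase detection reagent then added and luminescence measured.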
NS1 function inh: blocks influenza NS1 protein function | hit rate 0.4% among 270,000 | Potency, µM (top dose mostly 46.1 µM), inactives show at the highest dose activity, positive = more growth; calls by dose curve; further: potency means the concentration at half of the fitted maximal effect; actives are rising curves; nearly all actives have a fitted effect of over 50% in size
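In this qHTS, NS1 from influenza A is expressed in budding yeast, where it slows growth. Cells are switched from glucose to 2% galactose medium (pH 6.0, -URA), treated with compound, and growth recovery is read at OD600.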
* hit, by the source's call; i = inactive; ? = inconclusive; . = not tested or not shown; + = active, no number; [ ] = remark or other dose. Hits are enriched below; roughly 21% of the tested compounds scored in any of these assays. Unless noted, the call rests on the fitted dose curve; in most records, active means well fitted curve in the direction sought with a large enough effect; inconclusive means small, poorly fitted or top-dose-only effect, or another doubt; inactive means no such curve, though single readings can be large; an effect the other way counts as inactive or inconclusive.

SMILES	Sm TGR inh	Pf growth 48h	Shiga toxin inh	Cycloheximide cs	Pf growth 96h	NS1 function inh
CCC(C)NC(=O)c1cn(CC)c2ccc(S(=O)(=O)N3CCCCCC3)cc2c1=O (centres undefined)	-17.0%	?	-5.6	-2.0	13.1µM*	9.8%
COC(=O)c1sc2nc(CSc3nc4ccc(C)cc4[nH]3)[nH]c(=O)c2c1C	-21.9%	.	-6.0	-5.2	?	-0.7%
CCOc1ccc(N2CSC3=C(C#N)C(c4ccco4)CC(=O)N3C2)cc1 (centres undefined)	25.1µM*	.	-6.4	1.4	?	19.3%
COc1ccc(-c2nc(CS(=O)CC(=O)NC3CCCCC3)c(C)o2)cc1 (centres undefined)	?	3.1%	-6.1	-5.6	3.1%	28.9%
CCCN(CCC)CCNC(=O)C1c2ccccc2C(=O)N(CCOC)C1c1ccc(F)cc1 (centres undefined)	-23.3%	-20.3%	-5.0	-5.4	?	1.4%
CC(C)(C)n1nc2c(c1NC(=O)c1ccc([N+](=O)[O-])cc1)CS(=O)(=O)C2	27.8%	25.0%	15.0	4.0	8.28µM*	-0.7%
CCOc1ccccc1Nc1ncnc2ccccc12	?	6.6%	12.2	-3.0	-19.5%	-12.9%
O=C(Nc1c2c(nn1-c1ccc([N+](=O)[O-])cc1)CS(=O)(=O)C2)c1cccs1	1.9%	?	7.2	4.8	5.86µM*	?
CCCCn1c(-c2ccc(Cl)c(Cl)c2)nc2cc3[nH]c(=O)c(C(C)C)nc3cc21	0.0%	?	1.8	-0.5	4.65µM*	?
Cc1ccccc1N1CCN(S(=O)(=O)c2nnc(NC(=O)c3ccc(C(C)C)cc3)s2)CC1	-1.1%	.	.	.	.	.
O=C1NN(c2ccccc2)C(=O)/C1=C\c1ccc(-c2cc([N+](=O)[O-])ccc2O)o1	-18.0%	12.4%	-3.1	0.3	41.5%	4.2%
CCOC(=O)Cn1c(=O)oc2cc(S(=O)(=O)Nc3cc(OCC)ccc3OCC)ccc21	1.1%	?	9.8	-2.9	1.47µM*	-30.7%
CCOC(=O)/C=C1\CN(C(C)c2ccccc2)S(=O)(=O)c2ccccc21 (centres undefined)	28.2µM*	-3.2%	-10.0	1.0	-25.8%	5.2%
Cc1ccc(Sc2cc(C(=O)NCCN(C)C)c3ccccc3n2)cc1	-20.7%	?	-10.5	-4.3	27.0%	-5.6%
CSc1ncnc2c1ccn2CC(=O)Nc1ccc(C)c(C)c1	0.7%	26.2%	.	.	31.8%	.
COCC(=O)Nc1nc(-c2ccccc2)ns1	3.9%	109.5%	41.0	34.7*	.	-6.7%
CCSc1ncc(Cl)c(C(=O)Nc2c(C(=O)Nc3ccccc3)oc3ccccc23)n1	9.8%	.	.	.	.	.
COc1ccc(Cl)cc1NC(=O)CN(C)C(=O)c1cccc(-n2cnnn2)c1	-0.8%	-21.1%	.	.	-6.5%	.
Cc1ccc(Sc2cc(C(=O)NCCCN(C)C)c3ccccc3n2)cc1	39.8µM*	-7.5%[0.00184 µM]	-7.8	-1.9	?	0.3%
CCN(CC)CCN(Cc1cc2ccc(C)c(C)c2[nH]c1=O)C(=S)NCc1ccco1	2.8%	10.4µM*	7.2	-1.5	?	4.8%
CCOc1ccccc1-n1c(SCC(=O)NC2CCCC2)nnc1-c1ccoc1C	0.9%	?	1.2	-1.8	?	-5.3%
Cc1[nH]c2ccccc2c1-c1csc(NC(=O)CN2CCOCC2)n1	-4.3%	-5.3%	21.7	-1.9	26.2%[5.75 µM]	7.2%
CCn1c2ccccc2c2cc(CN3CCN(Cc4ccccc4Cl)CC3)ccc21	11.5%	.	.	.	.	.
Cc1onc(-c2ccccc2)c1C(=O)NC(=S)NNC(=O)c1ccncc1	-14.6%	?	-4.5	-3.4	10.4µM*	-3.9%
COc1cccc(NC(=O)c2ccc(-c3nc(COc4ccccc4)c(C)o3)cc2)c1	6.2%	.	.	.	.	.
SMILES	Sm TGR inh	Pf growth 48h	Shiga toxin inh	Cycloheximide cs	Pf growth 96h	NS1 function inh
O=c1[nH]c(CSc2ccccn2)nc2c1cnn2-c1ccccc1	-16.3%	24.9%	30.9*	14.7	39.0%	-13.5%
O=C(/C=C/c1ccccc1)NCCCNC(=O)/C=C/c1ccccc1	-1.6%	?	22.9	4.4	8.28µM*	.
O=C(OCCCOc1ccc(F)cc1)c1ccc(O)cc1O	4.5%	24.4%	21.0	21.1*	27.3%	-66.2%
O=C(/C=N\O)NCCCNCc1ccccc1	-1.1%	-5.3%	1.8	-1.4	5.86µM*	5.7%
CCS(=O)(=O)N1CCc2cc(C(=O)Nc3ccc(C)c(Cl)c3)ccc21	4.7%	.	.	.	.	.
O=C(CC1C(=O)NCCN1Cc1ccccn1)NCCc1ccccc1F (centres undefined)	?	4.65µM*	36.2*	15.0	?	-0.5%
CCCN(CCC)C(=O)CC(c1ccccc1)c1ccco1 (centres undefined)	14.1µM*	11.7µM*	2.1	-1.3	?	3.0%
COC(=O)c1ccc(CSc2nnc3nc(C)cc(C)n23)cc1	-15.7%	?	-2.6	-1.9	?	.
COc1cccc(C2C(C(=O)Nc3ccc(C)cc3C)=C(C)Nc3c(C(=O)Nc4cccc(C)c4)cnn32)c1OC (centres undefined)	5.8%	.	.	.	.	.
CC(Cc1ccccc1)C(=O)Nc1ccccc1 (centres undefined)	-1.5%	20.9%	9.0	6.8	-1.6%	-3.7%
COc1ccc(CCNC(=O)CSc2nnc3ccc(-c4ccccn4)nn23)cc1	2.8%	8.9%	.	.	54.8%	.
CCCNC(=O)C(Cc1cccc(C#N)c1)NC(=O)c1ccc(C#N)cc1 (centres undefined)	-7.8%	18.9%	.	.	6.4%	.
CCOc1ccc(NC(=O)CN2CCCC2c2cccs2)cc1S(=O)(=O)N1CCCC1 (centres undefined)	-16.7%	11.7µM*	.	.	14.7µM*	.
COc1cc2c(cc1OC)C(c1ccc(F)cc1)N(c1ccc(F)cc1)C(=O)C2 (centres undefined)	0.7%	.	.	.	.	.
Nn1c(CSc2ccccn2)nc2ccccc2c1=O	-15.5%	.	82.8*	43.7*	?	-8.6%
Cc1cc(C)nc(N/N=C/c2cccc3ccccc23)n1	-13.4%	62.9%	15.4	47.3*	-25.8%	-23.3%
O=C1NC(=O)[C@]2(Cc3ccccc3N3CCN(c4ccccc4)CC32)C(=O)N1Cc1ccccc1 (some centres undefined)	?	?	54.3*	30.1*	9.28µM*	-43.8%
Cc1cc(C)nc(N/N=C/c2ccccc2Cl)n1	8.7%	124.1%	94.2*	58.8*	96.4%	1.2%
O=C(Nc1ccccc1)OCCN1CCN(Cc2ccccc2)CCC1=O	2.7%	30.8%	-11.0	5.0	17.6%	17.8%
CCCS(=O)(=O)N1CCC(C(=O)NCc2ccccc2Cl)CC1	3.3%	24.2%	22.2	16.7*	10.4µM*	6.4%
CCc1ccc(C(=O)COC(=O)c2n[nH]c3ccccc23)cc1	-3.7%	129.9%	87.0*	47.5*	120.0%	.
O=C(NCC1CCN(S(=O)(=O)c2ccccc2)CC1)Nc1ccc(F)cc1F	8.0%	?	-5.4	-4.1	-24.4%	-4.6%
